Pf Dd2 inh: P. falciparum Dd2 growth inhibitors, primary screen, SYBR Green fluorescence, single dose replicates; 72 h; stronger effect = lower value; AID 1159554, 2015; activity change, % at 10 µM; actives 2.3% (n = 94,000); in the data active = activity change below about -80%; inconclusive = no clear call, values can overlap the other calls
C diff HTS: C. difficile growth inhibitors, primary screen, HTS | actives 0.25% (n = 86,000) | growth activity, negative = inhibition, % at 16 µg/mL (by protocol) | AID 1259249, 2017 | Clostridium difficile clinical isolate growth, OD600, 24 h; stronger effect = lower value;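 active = mean growth activity at or below -80% and every replicate also at or below -80%; inconclusive = mean at or below -80% but some replicate above -80%; inactive = mean growth activity above -80%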;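 note: 0% = DMSO wells and -100% = levofloxacin 16 µg/mL wells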
T cruzi growth-1: T. cruzi intracellular proliferation inhibitors, primary screen, cell-based, beta-gal Tulahuen parasites, NIH3T3 host, luminescence. T. cruzi beta-gal in NIH3T3, GalScreen luminescence, 90 h. actives 5.9% (n = 77,000). inhibition, % at 8.34 µM. AID 624255, 2012;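 active = mean inhibition above about 93%, with at least 55% of replicates each passing it, limit read from the data, passing the limit was not always enough; inconclusive = only one of those two conditions holds; inactive = neither condition holds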
T cruzi growth-2: T. cruzi intracellular proliferation inhibitors, confirmation, cell-based, NIH3T3 host, beta-gal parasite, luminescence, cherry-pick. actives 72% (n = 5,600). shares compounds with T cruzi growth-1. AID 651739, 2012. inhibition, % at 8.35 µM. T. cruzi beta-gal in NIH3T3, GalScreen luminescence, 90 h;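 active = mean replicate inhibition above about 95% and at least 55% of replicates individually reaching it, limit read from the data; inconclusive = only one of the two criteria is met; inactive = neither criterion is met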
T cruzi growth-3: inhibitors of intracellular T. cruzi replication, confirmation, NIH3T3 host cells, beta-gal parasites, cherry-pick, set 2; shares compounds with T cruzi growth-1; T. cruzi beta-gal in NIH3T3, GalScreen luminescence, 90 h; inhibition, % at 2.09 µM; actives 21% (n = 5,600);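 active = mean inhibition above about 95%, with at least 55% of replicates also reaching it, limit read from the data; inconclusive = meets just one of the two conditions; inactive = meets neither condition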;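 note: plate controls were neutral control median for no effect and positive control median for full effect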
NIH3T3 tox: cytotoxicity in mouse NIH/3T3 fibroblasts, confirmation, cytotoxicity control for T. cruzi proliferation inhibitor project, cell-based, cherry-pick, single point; cytotoxicity (signal decrease), % at 8.35 µM; shares compounds with T cruzi growth-1; actives 14% (n = 5,600); AID 651742, 2012; NIH/3T3 viability, CellTiter-Glo ATP luminescence, 90 h;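 active = mean signal decrease across replicates above about 35% based on untreated-well scatter, with enough replicates individually passing, limit read from the data; inconclusive = no rule stated though some were filed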;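 note: 0% = median of neutral control wells and 100% = median of positive control wells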
3T3 cytotox 2: NIH/3T3 fibroblast cytotoxicity, confirmation, cytotoxicity control, cell-based, cherry-pick, single point, set 2; shares compounds with T cruzi growth-1; NIH/3T3 viability, CellTiter-Glo ATP luminescence, 90 h; inhibition, % at 24.9 µM; actives 56% (n = 5,600); AID 651744, 2012;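 active = mean loss of cell viability signal at or above a set limit, and enough replicates individually reaching it; inconclusive = meets only the mean limit or only the replicate share; inactive = meets neither condition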;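 note: 0% = median of neutral control wells and 100% = median of positive control wells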
Numbers without * were called inactive; u = inconclusive; x = not tested or not shown. This is a sample that favours compounds with a hit; in the whole collection about 6.7% have one here.

SMILES	Pf Dd2 inh	C diff HTS	T cruzi growth-1	T cruzi growth-2	T cruzi growth-3	NIH3T3 tox	3T3 cytotox 2
COCC#Cc1ccc(CC[C@H]2O[C@H]3CC[C@@H](CO)O[C@H]3C[C@@H]2n2cc(C(C)(C)O)nn2)cc1	-40	4	x	x	x	x	x
CC(C)CC#Cc1cnc2c(c1)C(=O)N([C@H](C)CO)C[C@@H](C)[C@H](CN(C)Cc1cccc(F)c1)O2	-52	-2	103*	106*	46	24	102*
CC(C)(O)C#Cc1ccc([C@@H]2[C@H](CO)N3CCCCN(C(=O)c4ccc(F)cc4)C[C@@H]23)cc1	-16	-1	19	x	x	x	x
COc1ccccc1CNC(=O)C[C@H]1C[C@H]2c3cc(NC(=O)c4cccnc4)ccc3O[C@H]2[C@@H](CO)O1	4	x	21	x	x	x	x
O=C(NCC[C@@H]1CC[C@H](NC(=O)C2CCCC2)[C@@H](CO)O1)c1ccc(F)cc1	-2	-1	x	x	x	x	x
C[C@H]1CCCCO[C@H](CN(C)S(=O)(=O)c2ccc(F)cc2)[C@@H](C)CN([C@@H](C)CO)C(=O)c2cc(NC(=O)Nc3ccc4c(c3)OCO4)ccc2O1	-76	-1	79	x	x	x	x
COc1ccc2c3c(n(C)c2c1)[C@H](CO)NCC31CCN(Cc2ccccc2F)CC1	u	14	x	x	x	x	x
C[C@H]1CN([C@@H](C)CO)C(=O)c2cc(NC(=O)Nc3cccc4ccccc34)ccc2O[C@H]1CN(C)Cc1ccc2c(c1)OCO2	32	1	100*	90	93	28	32*
CO[C@@H]1CN(C)C(=O)c2cc(NC(=O)Nc3ccc(F)cc3)ccc2OC[C@H](C)NC[C@H]1C	-8	1	-100	x	x	x	x
COc1ccc(C#Cc2ccc3c(c2)O[C@H](CN(C)C(=O)CN2CCOCC2)[C@@H](C)CN([C@H](C)CO)S3(=O)=O)cc1	-40	-1	x	x	x	x	x
C[C@@H]1CN([C@H](C)CO)C(=O)c2cccc(NC(=O)c3cnccn3)c2O[C@@H]1CN(C)Cc1ccc(Cl)c(Cl)c1	-19	16	68	x	x	x	x
C[C@H](CO)N1C[C@H](C)[C@H](CN(C)C(=O)Nc2cccc3ccccc23)OCCCC[C@H](C)Oc2ccc(NS(=O)(=O)c3ccc(F)cc3)cc2C1=O	-31	-11	28	x	x	x	x
CCC(=O)NC[C@H]1[C@@H](c2ccc(-c3ccccc3)cc2)[C@H](CO)N1C(=O)C1CC1	2	-2	98*	-19	-22	-10	8
C[C@H](CO)N1C[C@H](C)[C@@H](CN(C)Cc2cccc(O)c2)OCc2ccccc2-c2c(n(C)c3ccccc23)C1=O	-72	-1	x	x	x	x	x
C[C@@H]1CN([C@@H](C)CO)S(=O)(=O)c2ccc(C3=CCCC3)cc2O[C@H]1CN(C)C(=O)Nc1ccc2c(c1)OCO2	-58	-7	112*	106*	17	10	61*
C[C@@H]1CCCCO[C@H](CN(C)Cc2ccncc2)[C@H](C)CN([C@H](C)CO)C(=O)c2cc(NS(C)(=O)=O)ccc2O1	-2	-3	8	x	x	x	x
COc1ccccc1-c1ccc2c(c1)O[C@H](CN(C)S(=O)(=O)c1ccccc1)[C@H](C)CN([C@H](C)CO)S2(=O)=O	-57	8	95*	105*	42	25	37*
COc1cccc(C(=O)Nc2ccc3c(c2)OC[C@H](C)N(CCc2ccccc2)C[C@@H](C)[C@H](OC)CN(C)C3=O)c1	-25	x	108*	101*	71	8	10
C[C@@H]1CCCCO[C@@H](CN(C)CC2CCCCC2)[C@@H](C)CN([C@H](C)CO)C(=O)c2cc(NC(=O)Nc3cccc4ccccc34)ccc2O1	-33	10	u	105*	105*	18	36*
CCCN1C[C@H](C)[C@H](OC)CN(C)C(=O)c2ccc(NS(=O)(=O)c3cn(C)cn3)cc2OC[C@@H]1C	44	x	28	x	x	x	x
C[C@@H]1CN([C@@H](C)CO)C(=O)c2cc(NS(=O)(=O)c3cccs3)ccc2O[C@@H](C)CCCCO[C@H]1CN(C)S(=O)(=O)c1ccc(Cl)cc1	x	-1	93	x	x	x	x
CO[C@@H](CN(C)S(=O)(=O)c1ccc(Cl)cc1)[C@H](C)CN(C(=O)Nc1ccccc1F)[C@@H](C)CO	-16	x	-94	x	x	x	x
C[C@H]1CN([C@@H](C)CO)C(=O)c2cc(C#CCc3ccccc3)cnc2O[C@@H]1CN(C)CC1CCCC1	-88*	-1	109*	103*	u	19	103*
C[C@H]1CN([C@@H](C)CO)C(=O)c2cc(-c3cccc(F)c3)cnc2O[C@H]1CN(C)Cc1cccc(F)c1	-11	6	74	x	x	x	x
C[C@H](CO)N1C[C@H](C)[C@H](CN(C)Cc2ccc(C(F)(F)F)cc2)Oc2c(NC(=O)Nc3ccc(C(F)(F)F)cc3)cccc2C1=O	12	30	101*	u	77	-4	75*
SMILES	Pf Dd2 inh	C diff HTS	T cruzi growth-1	T cruzi growth-2	T cruzi growth-3	NIH3T3 tox	3T3 cytotox 2
CC1C=NC(S(=O)(=O)N2CC[C@H]3[C@@H](CO)N(C)c4ccc(-c5ccccc5)cc4[C@H]32)=N1 (stereo not given in full)	18	-6	91	x	x	x	x
CC(=O)N(C)C[C@@H]1Oc2cc(C#CCC3CCCC3)ccc2S(=O)(=O)N([C@@H](C)CO)C[C@@H]1C	-39	-7	21	x	x	x	x
C[C@H](CO)N1C[C@H](C)[C@@H](CN(C)S(=O)(=O)c2cn(C)cn2)Oc2cc(C#Cc3cccc(F)c3)ccc2S1(=O)=O	-67	0	47	x	x	x	x
C[C@H]1CN([C@@H](C)CO)C(=O)c2cc(NC(=O)NC3CCCCC3)ccc2O[C@H]1CN(C)Cc1ccc2c(c1)OCO2	-2	-4	u	104*	99*	u	41*
CO[C@@H]1CN(C)C(=O)c2ccc(NC(=O)NC(C)C)cc2OC[C@@H](C)N(Cc2ccccn2)C[C@@H]1C	-12	x	64	x	x	x	x
Cc1ccc(S(=O)(=O)Nc2ccc3c(c2)C(=O)N([C@H](C)CO)C[C@H](C)[C@@H](CN(C)C(=O)c2ccncc2)OCCCC[C@H](C)O3)cc1	-36	x	24	x	x	x	x
C[C@@H]1CCCCO[C@H](CN(C)S(=O)(=O)c2ccc(Cl)cc2)[C@H](C)CN([C@H](C)CO)C(=O)c2cc(N(C)C)ccc2O1	-69	-13	101*	104*	24	14	-3
CC(C)NC(=O)Nc1cccc2c1O[C@@H](CN(C)S(=O)(=O)c1ccccc1)[C@@H](C)CN([C@@H](C)CO)C2=O	-7	-3	28	x	x	x	x
C[C@H]1CN([C@@H](C)CO)C(=O)Cc2cc(NC(=O)Nc3ccc4c(c3)OCO4)ccc2O[C@@H]1CN(C)Cc1ccc(-c2ccccc2)cc1	-43	55	55	x	x	x	x
CCC(=O)N(C)C[C@@H]1Oc2cc(C#CC3CCCCC3)ccc2S(=O)(=O)N([C@H](C)CO)C[C@@H]1C	-56	-1	110*	95*	84	12	104*
